Measurements from PubChem BioAssay (NCATS).
Where “and” joins values, the source holds several entries; their conditions need not be identical. Equal values may be shown once. Records with an inconclusive call do not appear. Calls of active or inactive are those of the source. The call rests on the fitted dose curve; in most records, active means well fitted cell-killing curve with a large enough effect; inconclusive means small, poorly fitted or top-dose-only effect, or effect the other way, or another doubt; inactive means no such curve, though single readings can be large or run the other way.

Test: Identifying Small Molecule Inhibitors of Pancreatic Cancer Stem Cells (Panc1, Adherent) (AID 1259362)
Conditions: Potency: viability; series mostly up to 46.1 µM
Description: Progenitor-like cancer cells, often referred to as cancer stem cells (CSC), are believed to be the drivers of therapeutic resistance and rapid recurrence. CSCs are postulated to reside in specific niches characterized by low oxygen tension, limited nutrient supply, and high redox load. Selectively targeting CSC, alone or in combination with cytotoxic agents, as a means to produce durable remissions is an appealing concept. Modeling these cells in in vitro setting is an important step in finding new therapies and/or targets. Multiple reports highlight that forcing cells in culture into 3-dimensionaly architectures (spheroids) re-establishes key progenitor-like transcriptional signatures. Pancreatic cancer is among the diseases with the most dismal outlook which is driven, largely, by recurance following front-line therapies. […] In hopes of deriving new insight into the targeting of these pancreatic CSCs we examined three established pancreatic cancer cell lines in cytotoxicity assays versus a collection of approved and investigational drugs. Importantly, we screened these lines as traditional monolayer (2D) and spheroid (3D) formats to gain an appreciation of agents with differential activity.
Multicellular tumor spheroids from Panc1, MiaPaCa-2, and the primary low-passage tissue culture line SB.06 were seeded in stem cell media (SCM) in nonadherent 6-well plates coated with hydrogel (Corning Life Sciences, Chelmsford, Mass) and pancreatic spheres generated for 14 days before screening. Cells were seeded into 1536-well solid-bottom white tissue culture treated Greiner Bio One Plates (789173-F) using a MultiDrop Combi (Thermofisher Scientific) dispenser and a small sterile cassette. One column was media alone to be used as a :"no cells" control. The plates were then covered with sterilized stainless steel gasketed lids from Kalypsys. After allowing cells to attach for 4 hours, 23 nL of test compound or control (negative control DMSO and positive control 9.2 uM Bortezomib-final) were added from a 1536-well polypropylene compound source plate to each well using a 1536 head pin tool from Kalypsys. Cells were then incubated for 48 hours at 37C, 95% relative humidity and 5% CO2. After 48 hours, plates were removed from the incubator and 3 uL of CellTiter-Glo (Promega) was added using an Aurora Flying Reagent Dispenser Bioraptor. Plates were incubated at room temperature for 10 minutes prior to reading the luminescence on the Viewlux (PerkinElmer). The relative luciferase units are used to calculate the percent activity using the activity of DMSO in the cells and no cells columns for normalization of no inhibition and full inhibition respectively.
Potency means the concentration at half of the fitted maximal effect.

Row | Structure (SMILES) | Potency
1 | C1=CCOCc2cc(ccc2OCCN2CCCC2)Nc2nccc(n2)-c2cccc(c2)OCC1 | 1.87 µM (active)
2 | Cc1[nH]nc2ccc(-c3cncc(OC[C@@H](N)Cc4ccccc4)c3)cc12 | 4.69 µM (active)
3 | NC(=O)Nc1cc(-c2cccc(F)c2)sc1C(=O)N[C@H]1CCCNC1 | 1.48 µM (active)
4 | CC[C@@H]1C(=O)N(C)c2cnc(Nc3ccc(C(=O)NC4CCN(C)CC4)cc3OC)nc2N1C1CCCC1 | 0.0093 µM (active)
5 | O=C(O)[C@H](Cc1c[nH]c2ccccc12)N1C(=O)c2ccccc2C1=O | inactive
6 | CCN1CCN(CC(=O)Nc2ccc(-c3cccc4c(=O)cc(N5CCOCC5)oc34)c3sc4ccccc4c23)CC1 | 23.5 µM (active)
7 | CC1=C(CO)C(=O)O[C@@H]([C@@H](C)[C@H]2CC[C@H]3[C@@H]4C[C@H]5O[C@]56[C@@H](O)C=CC(=O)[C@]6(C)[C@@H]4CC[C@]23C)C1 | 2.96 µM (active)
8 | Cc1[nH]c2ccccc2c1CCNCc1ccc(C=CC(=O)NO)cc1 | 0.148 µM (active)
9 | CC(=O)SC[C@@H](C)C(=O)N1CCC[C@H]1C(=O)N[C@@H](Cc1ccccc1)C(=O)O | inactive
10 | O=C(C=Cc1cccnc1)NCCCCC1CCN(C(=O)c2ccccc2)CC1 | inactive
11 | C[C@@H](Oc1cc(-n2cnc3ccc(CN4CCN(C)CC4)cc32)sc1C(N)=O)c1ccccc1C(F)(F)F | 0.0037 µM (active)
12 | Cc1ccc(C(=O)Nc2cccc(C(F)(F)F)c2)cc1-c1ccc2nc(NCCN3CCOCC3)ncc2c1 | 11.8 µM (active)
13 | Clc1ccc2ncc(-c3cccc(NC4CNC4)n3)n2c1 | inactive
14 | COC(=O)[C@]12CCC(C)(C)C[C@@H]1[C@@H]1C(=O)C=C3[C@@]4(C)C=C(C#N)C(=O)C(C)(C)[C@@H]4CC[C@@]3(C)[C@]1(C)CC2 | 2.96 µM (active)
15 | Nc1nccc(Oc2ccc(NC(=O)c3c[nH]cc(-c4ccc(F)cc4)c3=O)cc2F)c1Cl | inactive
16 | CC(C)C[C@H](NC(=O)CNC(=O)c1cc(Cl)ccc1Cl)B(O)O | 0.187 µM (active)
17 | CC1(C)OC2=C(C(=O)c3ccccc3C2=O)[C@H](NCc2ccccc2)[C@H]1O | 3.32 µM (active)
18 | C=CC(=O)Nc1cc2c(Nc3ccc(F)c(Cl)c3)ncnc2cc1C#CC(C)(C)N1CCN(C)CC1 | 11.8 µM (active)
19 | CN1CCN(c2ccc3nc(-c4c(N)c5c(F)cccc5[nH]c4=O)[nH]c3c2)CC1 | 33.2 µM (active)
20 | CCC[C@H](NC(=O)C(C#N)=Cc1cccc(Br)n1)c1ccccc1 | 20.9 µM (active)

Row | Structure (SMILES) | Potency
21 | CCN(CC)CCCCNc1ncc2cc(-c3cc(OC)cc(OC)c3)c(NC(=O)NC(C)(C)C)nc2n1 | inactive
22 | O=C(C=Cc1c(C(=O)O)[nH]c2cc(Cl)cc(Cl)c12)Nc1ccccc1 | inactive
23 | Cc1ccc(C(=O)Nc2ccc(CN3CCN(C)CC3)c(C(F)(F)F)c2)cc1C#Cc1cnc2cccnn12 | 23.5 µM (active)
24 | COc1cccc2nc(-c3cccs3)nc(NN3C(=O)C=C(C)C3=O)c12 | 16.6 µM (active)
25 | COCCn1c2c([n+](Cc3cnccn3)c1C)C(=O)c1ccccc1C2=O | inactive
26 | C=CC(=O)Nc1cccc(Oc2nc(Nc3ccc(N4CCN(C)CC4)cc3OC)ncc2Cl)c1 | inactive
27 | COc1cc2ncnc(Nc3ccc(F)c(Cl)c3)c2cc1NC(=O)C=CCN1CCCCC1 | 23.5 µM (active)
28 | CCOc1cc2ncc(C#N)c(Nc3ccc(F)c(Cl)c3)c2cc1NC(=O)C=CCN(C)C | 18.7 µM (active)
29 | CC(=O)OCCN1C(=O)c2c(C)nc3ccc(S(=O)(=O)N4CCOCC4)cc3c2C1=O | 10.5 µM (active)
30 | C=CCn1c(=O)c2cnc(Nc3ccc(N4CCN(C)CC4)cc3)nc2n1-c1cccc(C(C)(C)O)n1 | 0.59 µM (active)
31 | CC(NCc1ccc2c(c1)nc(NC(=O)c1ccc(-c3cn[nH]c3)s1)n2CC(C)(C)O)C(C)(C)C (stereo not given) | 0.264 µM (active)
32 | N#Cc1c(O)c2c(-c3ccc(-c4ccccc4O)cc3)csc2[nH]c1=O | inactive
33 | CS(=O)(=O)N1CCN(Cc2cc3nc(-c4cccc5[nH]ncc45)nc(N4CCOCC4)c3s2)CC1 | 0.59 µM (active)
34 | COc1cc(OC2CCN(C)CC2)ccc1Nc1ncc2c(n1)n(C1CCCC1)c(=O)n2C | 2.96 µM (active)
35 | O=C(NCCCNc1nc(Nc2cccc(NC(=O)N3CCCC3)c2)ncc1I)c1cccs1 | 11.8 µM (active) and 16.6 µM (active)
36 | CCCCN1CCC(CNC(=O)c2c3n(c4ccccc24)CCCO3)CC1 | inactive
37 | Cc1cnc(Nc2ccc(F)cc2Cl)nc1-c1c[nH]c(C(=O)N[C@H](CO)c2cccc(Cl)c2)c1 | 18.7 µM (active)
38 | CN(C)CC=CC(=O)Nc1cc2c(Nc3ccc(F)c(Cl)c3)ncnc2cc1O[C@H]1CCOC1 | 1.48 µM (active)
39 | CN1CC[C@@H](c2c(O)cc(O)c3c(=O)cc(-c4ccccc4Cl)oc23)[C@@H](O)C1 | 0.132 µM (active)
40 | O=C(Nc1cc(C(F)(F)F)cc(C(F)(F)F)c1)c1cc(Cl)ccc1O | 0.0332 µM (active)
